14-3-3 PPI: 14-3-3 gamma protein interaction modulation | P61981 | FP, 14-3-3gamma / TMR-pS259-Raf peptide binding | inhibition, % at 40 µM | 0.19% of 160,000 active | AID 422; in the data active = inhibition above about 30%;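 note: 0% = protein plus tracer without compound and 100% = blank with tracer alone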
Target sequence (P61981 whole entry, looked up): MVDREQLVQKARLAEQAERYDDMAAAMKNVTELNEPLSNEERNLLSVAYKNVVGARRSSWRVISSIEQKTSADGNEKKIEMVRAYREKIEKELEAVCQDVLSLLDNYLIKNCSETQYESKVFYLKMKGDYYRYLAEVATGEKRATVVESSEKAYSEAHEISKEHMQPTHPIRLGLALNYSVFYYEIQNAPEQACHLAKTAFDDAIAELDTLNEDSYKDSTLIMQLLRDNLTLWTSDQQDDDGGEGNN
* marks the source's active call; other numbers are inactive results; + = active, no number. The sample as a whole holds a higher share of hits than the screen did.

SMILES	14-3-3 PPI
COc1ccc(C)cc1NC(=O)CCCN1C(=O)c2cccnc2C1=O	-52.4
CCOC(=O)Cc1ccc(NCc2cccs2)cc1	-3.0
CC(=O)N1CCC2(CC1)CC(=O)c1cc(OCC(=O)NCc3ccccn3)ccc1O2	102.6*
O=C1Nc2ccccc2Oc2cc([N+](=O)[O-])cc(Oc3ccccc3)c21	-78.9
COc1cccc(C2C3=C(Nc4ncnn42)c2ccccc2OC3c2ccc(C)cc2)c1 (stereo not drawn)	-0.9
CCCCOc1ccc(C2Nc3ccccc3C(=O)N2c2ccc(F)cc2)cc1 (stereo not drawn)	7.2
O=C(O)c1cccnc1SC1CC(=O)N(c2ccc3c(c2)OCO3)C1=O (stereo not drawn)	-51.3
Cc1sc2c(c1C)c(=O)n(CCc1ccccc1)c(=O)n2Cc1ccccc1	-1.6
CC(N)C(=O)N1CCOCCOCCN(C(=O)C(C)N)CCOCCOCC1 (stereo not drawn)	+
CCOC(=O)c1c(NC(=O)CN2CCOCC2)sc2c1CCCC2	-7.9
CN1CCc2c(sc(/N=C/c3ccco3)c2C(N)=O)C1	47.8*
Cc1ccccc1NC(=O)c1ccccc1C	-1.5
COc1ccc(CNC(=O)C2(O)c3cc(Br)ccc3NC(=O)N2c2ccc(Cl)cc2)cc1 (stereo not drawn)	-3.9
O=C(c1ccc([N+](=O)[O-])cc1)c1ccc2c(c1)C(=O)N(c1cccnc1)C2=O	-2.9
Nc1c(C(=O)NCc2ccccc2)sc2nc3c(c(-c4ccccc4Cl)c12)CCC3	-14.6
CC1CCC(NC(=O)CN2CCN(Cc3ccc(Cl)cc3)C2=O)CC1 (stereo not drawn)	-0.7
Cc1cccc(Oc2cc([N+](=O)[O-])cc3c2C(=O)Nc2ccccc2O3)c1	-83.1
O=C(O)c1cccnc1SC1CC(=O)N(c2ccc([N+](=O)[O-])cc2)C1=O (stereo not drawn)	-4.8
O=C1Nc2ccccc2C(O)(C(=O)NCCC2=CCCCC2)N1c1ccccc1 (stereo not drawn)	8.8
CC(=O)Oc1ccc(OC(C)=O)c2c1C(=O)c1ccccc1C2=O	69.1*
Cc1nc(Cl)c(C(=O)O)c(C)c1[N+](=O)[O-]	-1.2
CC1CCN(S(=O)(=O)N2CCC(C(=O)NCc3ccccn3)CC2)CC1	-4.3
O=C(O)c1ccc2c(c1)C1C=CCC1C(c1ccccn1)N2 (stereo not drawn)	62.2*
COc1cccc2c3c(c(C)nc12)CC(C)S3 (stereo not drawn)	-6.4
Cc1cccc(C)c1OC(=O)c1ccc(N2C(=O)C3CCC(C)CC3C2=O)cc1 (stereo not drawn)	-2.1
SMILES	14-3-3 PPI
Cc1nc2cc(C(=O)O)ccc2s1	-6.7
COc1ccc(C(=O)Oc2ccc(C(C)=O)cc2)c(OC)c1	38.4*
CCCCC1(C(=O)OCC)CC(CN2CCOCC2)OC1=O (stereo not drawn)	54.2*
COc1ccc(C2C(C(=O)c3cccs3)=C(O)C(=O)N2c2nnc(C)s2)cc1OC (stereo not drawn)	-4.9
O=C(NCc1ccccn1)c1cc(Nc2cccc(C(F)(F)F)c2)nc2ccccc12	152.4*
CCCSc1nnc2c(n1)OC(C=Cc1ccco1)Nc1ccc(Br)cc1-2 (stereo not drawn)	58.3*
O=C(O)CCSc1n[nH]c(=O)[nH]c1=O	-7.3
O=C(Nc1cccc(F)c1)C1CC(=O)N(c2ccccc2)C1 (stereo not drawn)	-0.4
CC12CC(c3ccccc3O1)N(C(=O)c1ccccc1)C(=O)N2c1ccc(F)cc1 (stereo not drawn)	3.4
Cc1ccc(CNC(=O)CCNC(=O)c2ccc(Br)o2)cc1	-3.6
Cc1cc(C)cc(-n2ccnc2SCC(=O)Nc2c(C)cc(C)cc2C)c1	1.2
O=C1c2ccccc2-c2ccc(Br)c3cccc1c23	-0.5
N#Cc1c(N=Cc2ccc([N+](=O)[O-])s2)sc2c1CCCC2	63.0*
Clc1ccc2nc(-c3ccncc3)c(NC3CCCCC3)n2c1	-7.9
O=C(Nc1ccccc1Cl)c1cc(S(=O)(=O)N2CCCc3ccccc32)ccc1F	3.9
COC(=O)c1ccc(C2C3=C(CCCC3=O)Nc3ccc4nc(C)ccc4c32)cc1 (stereo not drawn)	1.0
CCOC(=O)CCCSc1nc2sc(C)c(C)c2c(=O)n1-c1ccccc1	43.8*
COc1ccc(C2C(C(=O)OC3CCCC3)=C(C)NC3=C2C(=O)CC(c2ccccc2)C3)cc1Br (stereo not drawn)	-0.1
NC(=O)C1(c2ccccc2)CCCN1C(=O)c1ccco1 (stereo not drawn)	-8.7
COC(=O)C(C(=O)OC)c1cc(Br)c2noc3c2c1C(=O)c1ccccc1-3	-57.3
Cc1ccc(/C(O)=C2\C(=O)C(=O)N(c3nc4ccccc4s3)C2c2ccccc2F)cc1 (stereo not drawn)	-16.8
CCC1(CC)OC2c3cc([N+](=O)[O-])ccc3OCN2c2ccccc21 (stereo not drawn)	-8.3
O=c1[nH]c2c(s1)C1c3c(ccc4ccccc34)OCC1CS2 (stereo not drawn)	3.1
CCOC(=O)C(CC(=O)O)N1CCCCC1 (stereo not drawn)	35.5*

Source: PubChem BioAssay (Emory University Molecular Libraries Screening Center)
